Hits are enriched below; roughly 1.8% of the tested compounds scored in any of these assays.
EP2 antag: human EP2 receptor antagonists, primary screen, TR-FRET cAMP, C6 glioma cells | Prostaglandin E2 receptor EP2 subtype (Homo sapiens), P43116 | C6 glioma cells expressing human EP2; cells stimulated with saturating PGE2 | inhibition, % at 25 µM | 260,000 compounds, 0.52% hits | AID 1422, 2008;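 active = percent inhibition above 40 after rounding to a whole number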;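 also: rat C6 glioma host cells with rolipram phosphodiesterase inhibitor present; the protocol text gives 20 µM as final concentration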
EP2 mod: EP2 receptor modulators, cAMP readout, primary screen, cell-based, HTRF cAMP, PGE2 stimulation; Prostaglandin E2 receptor EP2 subtype (Homo sapiens), P43116; EP2-expressing cells, cAMP HTRF FRET, PGE2 co-stimulation; induction, % at 25 µM; 260,000 compounds, 0.83% hits; AID 940, 2007;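 active = compounds whose cAMP rise, as percent of the full-agonist control response, exceeds 60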;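 also: rat C6 glioma line stably carrying human EP2 under a CMV promoter; the protocol text gives 20 µM as final concentration; 100% = response of wells given 1 µM PGE2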
eIF4E-4G inh: eIF4E–eIF4G protein interaction inhibitors, primary screen, biochemical, uHTS, TR-FRET, eIF4GI fragment. Eukaryotic translation initiation factor 4E (Mus musculus) + Eukaryotic translation …. TR-FRET eIF4E-eIF4GI(517-606) binding, 2 h. inhibition, % at 21.7 µM. 220,000 compounds, 0.37% hits. AID 782, 2007;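 active = inhibition above about 30%, limit read from the data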;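 also: 0% = full FRET control wells and 100% = background wells lacking eIF4GI fragment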
PERK inhibitor: block of dimerizer-induced PERK translation repression, primary screen, PERK inhibitor project, CHO PERK-DD cells, SEAP luminescence, HTS | AID 1416, 2008 | CHO PERK-DD fusion, SEAP luminescence translation reporter | 220,000 compounds, 0.17% hits | Eukaryotic translation initiation factor 2-alpha kinase 3 (Homo sapiens), Q9NZJ5 | inhibition, % at 5.6 µM;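 active = inhibition above the mean inhibition of all tested compounds plus 3 SD, set separately per screening campaign, cut at about 2.9% in these data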;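 also: PERK kinase domain activated by AP20187 dimerizer at 100 nM; 0% = DMSO with dimerizer and 100% = rapamycin at 8.4 µM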
EP2 cAMP induct: cAMP induction in EP2, EP4, beta2-AR and parental cells, confirmation, counter-screen for EP2 modulator project, cell-based, five parallel assays, C6 glioma, HEK293 | shares compounds with EP2 mod | cAMP HTRF induction; plus low (about EC15) PGE2 agonist | calls only at 20 µM (by protocol) | 1,300 compounds, 47% hits;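 active = cAMP induction above 50% in the main assay while under 30% in all four parallel counter assays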;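 also: rat C6 glioma cells stably expressing human EP2 receptor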
Numbers without * were called inactive; i = inactive; . = no result shown; + = active, no number; ! = repeats disagree.

SMILES	EP2 antag	EP2 mod	eIF4E-4G inh	PERK inhibitor	EP2 cAMP induct
COc1cccc(CN2CCN(Cc3cccnc3)[C@@H](C)C2)c1	.	-18.0	.	.	.
COc1ccc(Cn2c(/C=C/c3ccccc3)nc3ccccc32)cc1	-1.7	42.6	-1.4	-0.5	.
COc1ccc(/C=C(\C#N)C(N)=O)cc1OC	12.1	76.5*	.	.	i
CCOC(=O)c1c(NC(=O)COC)sc(C(C)=O)c1C	8.6	30.3	2.7	-0.6	.
C#CCn1c(S(=O)(=O)Cc2ccccc2Cl)nc(-c2ccccc2)c1-c1ccccc1	3.0	71.6*	.	0.5	+
O=C(CSc1nnc2c3ccccc3nc(Cc3ccccc3)n12)NC1CCCCC1	11.3	50.9	.	.	.
CC(=O)NC(c1ccccc1)c1cccnc1 (centres undefined)	5.6	69.5*	-4.7	0.1	i
CCOc1cccc(C2NC(=S)NC(C)=C2C(=O)Nc2ccccc2)c1 (centres undefined)	4.8	26.4	-2.2	1.1	.
CC(=O)Nc1ccc(NC(=O)CSc2nnc(-c3cccnc3)n2C)cc1	11.2	2.8	.	.	.
Cc1cc(C)n(-c2nc3ccccc3c3nc(C)nn23)n1	9.7	12.1	-4.3	0.6	.
COc1ccc(/C(O)=C2/C(=O)C(=O)N(Cc3cccnc3)C2c2cc(OC)ccc2OC)c(C)c1 (centres undefined)	16.0	11.0	.	.	.
CCOC(=O)c1c(C2COc3ccccc3O2)csc1NC(=O)c1ccccc1 (centres undefined)	5.4	31.9	-21.2	0.4	.
CCc1ccc2nc3c(c(C(=O)O)c2c1)CCC3	0.9	20.6	1.3	2.2	.
Cc1cc(SCC(=O)Nc2ncc(Cl)cc2Cl)nc2ccccc12	11.3	46.0	-0.8	0.4	.
Cc1ccc(C2CC2c2n[nH]c(=S)n2-c2ccc(C)cc2)cc1 (centres undefined)	2.5	58.0	8.4	-0.9	i
O=C(NC(=S)Nc1cccc(Cl)c1N1CCCCC1)c1ccc2c(c1)OCCO2	4.5	1.9	-0.5	0.9	.
Cc1noc(C)c1CSc1nc2[nH]ncc2c(=O)n1-c1ccccc1	22.4	30.7	-4.2	-1.5	.
CCOC(=O)c1c(NC(=O)COC(=O)Cn2cnc3ccccc32)sc2c1CCC(C)C2 (centres undefined)	8.1	62.3*	1.3	-1.0	i
CCOc1ccccc1Cn1c(=O)oc2ccc(C)cc21	7.8	76.7*	2.3	-0.4	+
Brc1ccc(-c2csc(N/N=C/c3ccco3)n2)cc1	12.1	-38.5	-0.4	0.2	.
c1ccc(Oc2nc3ccccc3n3cccc23)cc1	4.5	65.3*	0.4	1.2	i
Cc1nc2c(-c3cccs3)c(C)nn2c(NCCCN2CCCC2=O)c1C	.	-18.3	.	.	.
C/C(=N\Nc1ccc(F)cc1F)c1ccccc1O	13.9	-43.7	0.3	0.5	.
Clc1ccccc1Cn1c(/C=C/c2ccco2)nc2ccccc21	8.8	70.6*	0.6	-1.0	i
O=C(Cc1c(Cl)cccc1Cl)N1CCC2(CC1)CC(O)(c1nccs1)CO2 (centres undefined)	.	11.0	.	.	.
SMILES	EP2 antag	EP2 mod	eIF4E-4G inh	PERK inhibitor	EP2 cAMP induct
CCS(=O)(=O)c1ccc(Sc2nncn2C)c([N+](=O)[O-])c1	15.4	12.2	-1.4	1.1	.
Cc1ccc(Cn2c(=O)n(Cc3ccco3)c(=O)c3ccccc32)cc1	8.5	67.7*	-4.7	0.4	+
COc1ccc(OC)c(C(=O)CSc2nnc(Cc3cccs3)n2CCc2ccccc2)c1	0.3	66.1*	-30.6	-0.6	+
COC(=O)C1=C(C)NC(=O)NC1c1ccc(OC(C)C)c(OC)c1 (centres undefined)	11.1	-48.1	.	.	.
C=CCc1cccc2cc(C(=O)Nc3ccc(CC(=O)O)cc3)c(=O)oc12	4.9	35.5	8.8	1.8	.
NC(=O)C1CCN(S(=O)(=O)c2cccs2)CC1	11.8	0.4	.	.	.
COc1ccc(NC(=O)CCSc2nc(-c3ccco3)cc(C(F)(F)F)n2)c(OC)c1	12.2	-92.5	.	.	.
Cc1ccc(-c2cc(N)c(=O)n(CC(=O)NC3CCCCCC3)n2)s1	1.8	-126.1	.	.	.
CCOc1ccc(Cn2c3ccc(OC)cc3c3nc4ccccc4nc32)cc1	5.0	18.5	12.4	0.9	.
Cc1ccc(C(=O)OCC(=O)Nc2ccccc2Sc2ccccc2)cc1C	7.4	68.5*	-0.6	0.5	+
COC(=O)c1c(NC(=O)Cc2cccs2)sc2c1CCCC2	14.3	55.5	12.7	-0.8	i
CN1CCN(CCc2nc3cc(NC(=O)COc4ccccc4)ccc3n2C)CC1	.	-6.9	-6.0	-0.4	.
CC(C)Oc1ccc(OCCSc2nnc(-c3ccccc3)n2N)cc1	15.3	-115.4	.	.	.
O=c1c2ccccc2n(Cc2ccc(Cl)cc2)c(=O)n1Cc1ccco1	4.2	50.8	-4.1	0.0	+
CCOC(=O)c1cnc2ccc(OCC)cc2c1N(C)Cc1ccccc1	5.1	89.9*	4.4	-1.0	+
Cc1scc(-c2n[nH]c(=S)n2Cc2ccccc2)c1C	2.3	50.9	-15.2	0.4	i
O=C(CSc1nc(Cc2ccccc2)nc2ccccc12)c1ccc2c(c1)OCCO2	4.8	66.2*	-38.2	-0.7	+
CCN(CC)C(=O)c1sc(NC(=O)c2ccoc2C)c(C(=O)OC)c1C	17.3	1.8	20.6	-1.1	.
CCC(C)(C)n1nnnc1C(c1cc2cccc(C)c2[nH]c1=O)N1CCN(c2ccccc2F)CC1 (centres undefined)	11.5	23.7	.	.	.
Cc1ccc(S(=O)(=O)c2c(C)nn(-c3ccccc3)c2OC(=O)c2ccco2)cc1	11.0	66.8*	0.9	0.9	i
CCOC(=O)c1cnc2ccc(OCC)cc2c1N1CCN(c2ccccc2OC)CC1	11.0	25.8	-5.2	-2.5	.
COc1cc(C2C(C#N)=C(N)Oc3n[nH]c(C)c32)cc(Cl)c1OCc1ccccc1C#N (centres undefined)	13.1	-53.2	.	.	.
Cc1cc(C)c(S(=O)(=O)N(Cc2ccco2)Cc2cc3ccc(C)cc3[nH]c2=O)c(C)c1	10.1	42.0	.	.	.
O=C(NCc1ccc2c(c1)OCO2)[C@H]1C=CCN1C(=O)NCc1ccccc1	7.8	-11.2	.	.	.
C=CCSc1nc(N(CC)CC)c2sccc2n1	14.0	66.7*	11.5	1.5	i
O=C(C1=C(Nc2ccccc2)c2ccccc2S(=O)(=O)N1)c1ccccc1	2.7	-8.4	0.5	0.8	.
COc1cc(C)c(CNC(=O)c2cc(-c3cnn(C)c3)n[nH]2)cc1C(C)C	13.2	-73.7	.	.	.
O=C(NCc1ccco1)C(c1ccncc1)N(C(=O)Cn1nnc2ccccc21)c1ccc(F)cc1 (centres undefined)	9.8	-25.1	.	.	.
